# Experimental data from the supplement of paper PMC9694430.
# Where a name gives a salt, the structure may show the parent alone.
# How the values were obtained:
# Test in all cases: thermal shift delta Tm vs DMSO control; higher = stronger stabilization (binding)
# Settings in all cases: 12.5 µM; protein concentration 2 µM
# LOC_OS01G57100-cb003 = system: LOC_OS01G57100-cb003
# Summary of the method: (§1)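 Compounds dissolved in DMSO were added to purified rice kinase domain constructs, which had been expressed in E. coli, for differential scanning fluorimetry. Each well held 19.5 μl of 2 μM kinase in 100 mM potassium phosphate pH 7.5, 150 mM NaCl, 10% glycerol and 5 × SYPRO Orange. Fluorescence was followed from 25°C to 95°C at a rate of 0.05°C/s. Shifts in Boltzmann-fitted melting temperature are triplicate means relative to DMSO-only protein.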
# LOC_OS01G60330-cb001 = system: LOC_OS01G60330-cb001
# Summary of the method: as §1
# LOC_OS01G60700-cb002 = system: LOC_OS01G60700-cb002
# Summary of the method: as §1
# LOC_OS01G63280-cb003 = system: LOC_OS01G63280-cb003
# Summary of the method: as §1
# LOC_OS01G67340-cb003 = system: LOC_OS01G67340-cb003
# Summary of the method: as §1
# LOC_OS01G70970-cb002 = system: LOC_OS01G70970-cb002
# Summary of the method: as §1
# LOC_OS02G07810-cb001 = system: LOC_OS02G07810-cb001
# Summary of the method: as §1
# LOC_OS02G08530-cb003 = system: LOC_OS02G08530-cb003
# Summary of the method: as §1
# LOC_OS02G14120-cb001 = system: LOC_OS02G14120-cb001
# Summary of the method: as §1
# LOC_OS02G17970-cb001 = system: LOC_OS02G17970-cb001
# Summary of the method: as §1
# LOC_OS02G45750-cb003 = system: LOC_OS02G45750-cb003
# Summary of the method: as §1
# LOC_OS02G54510-cb004 = system: LOC_OS02G54510-cb004
# Summary of the method: as §1
# LOC_OS03G04050-cb001 = system: LOC_OS03G04050-cb001
# Summary of the method: as §1
# LOC_OS03G12390-cb001 = system: LOC_OS03G12390-cb001
# Summary of the method: as §1
# LOC_OS03G27990-cb004 = system: LOC_OS03G27990-cb004
# Summary of the method: as §1
# LOC_OS03G50450-cb001 = system: LOC_OS03G50450-cb001
# Summary of the method: as §1
# LOC_OS03G50810-cb003 = system: LOC_OS03G50810-cb003
# Summary of the method: as §1
# LOC_OS04G35114-cb001 = system: LOC_OS04G35114-cb001
# Summary of the method: as §1
# LOC_OS04G38480-cb003 = system: T1, LOC_OS04G38480-cb003
# T1 sequence (whole entry): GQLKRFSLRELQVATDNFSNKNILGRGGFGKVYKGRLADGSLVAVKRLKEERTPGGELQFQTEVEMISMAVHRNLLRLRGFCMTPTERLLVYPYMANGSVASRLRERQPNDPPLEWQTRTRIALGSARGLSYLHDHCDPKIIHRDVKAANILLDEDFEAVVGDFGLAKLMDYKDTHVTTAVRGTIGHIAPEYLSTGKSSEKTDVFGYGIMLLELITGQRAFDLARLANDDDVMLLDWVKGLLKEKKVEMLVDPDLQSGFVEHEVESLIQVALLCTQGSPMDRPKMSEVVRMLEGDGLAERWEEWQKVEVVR
# Summary of the method: as §1
# LOC_OS04G41100-cb001 = system: T2, LOC_OS04G41100-cb001
# T2 sequence (whole entry): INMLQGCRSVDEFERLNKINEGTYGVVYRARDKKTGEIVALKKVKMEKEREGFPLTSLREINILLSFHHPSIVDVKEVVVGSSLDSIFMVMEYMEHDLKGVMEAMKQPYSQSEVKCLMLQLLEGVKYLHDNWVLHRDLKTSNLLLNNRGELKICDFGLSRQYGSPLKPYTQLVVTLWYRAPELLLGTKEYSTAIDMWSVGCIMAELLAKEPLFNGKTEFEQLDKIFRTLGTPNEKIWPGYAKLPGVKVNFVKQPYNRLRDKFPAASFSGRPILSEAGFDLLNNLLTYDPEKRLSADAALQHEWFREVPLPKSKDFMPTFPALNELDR
# Summary of the method: as §1
SMILES,thermal shift delta Tm (LOC_OS01G57100-cb003) [°C],thermal shift delta Tm (LOC_OS01G60330-cb001) [°C],thermal shift delta Tm (LOC_OS01G60700-cb002) [°C],thermal shift delta Tm (LOC_OS01G63280-cb003) [°C],thermal shift delta Tm (LOC_OS01G67340-cb003) [°C],thermal shift delta Tm (LOC_OS01G70970-cb002) [°C],thermal shift delta Tm (LOC_OS02G07810-cb001) [°C],thermal shift delta Tm (LOC_OS02G08530-cb003) [°C],thermal shift delta Tm (LOC_OS02G14120-cb001) [°C],thermal shift delta Tm (LOC_OS02G17970-cb001) [°C],thermal shift delta Tm (LOC_OS02G45750-cb003) [°C],thermal shift delta Tm (LOC_OS02G54510-cb004) [°C],thermal shift delta Tm (LOC_OS03G04050-cb001) [°C],thermal shift delta Tm (LOC_OS03G12390-cb001) [°C],thermal shift delta Tm (LOC_OS03G27990-cb004) [°C],thermal shift delta Tm (LOC_OS03G50450-cb001) [°C],thermal shift delta Tm (LOC_OS03G50810-cb003) [°C],thermal shift delta Tm (LOC_OS04G35114-cb001) [°C],thermal shift delta Tm (LOC_OS04G38480-cb003) [°C],thermal shift delta Tm (LOC_OS04G41100-cb001) [°C]
CC(C)(C)c1nc(-c2ccc(NC(=O)Nc3cccc(C(F)(F)F)c3)c3ccccc23)c2c(N)nccn12 [kira6],0.63,1.17,0.03,14.6,8.45,0.75,0.03,2.22,2.07,1.1,2.31,9.87,0.01,2.25,7.11,0.7,4.91,3.47,1.58,-0.01
COc1cc2c(Nc3ccc(NC(=O)c4ccccc4)cc3)ncnc2cc1OCCCN1CCOCC1,0.97,1.05,0.6,1.19,0.4,1.66,1.37,0.66,0.79,0.45,2.66,0.37,0.55,0.43,0.34,0.3,1.85,2.46,0.65,0.59
CCS(=O)(=O)c1cccc(-c2cc(C(=O)NC3CCN(C)CC3)c(C)c3[nH]c4ncc(C)cc4c23)c1,1.61,3.88,0.41,-0.02,0.99,6.38,0.49,4.38,10.6,0.54,5.63,2.03,-0.02,6.67,3.82,3.53,5.67,6.23,3.14,0.65
CS(=O)(=O)N1CCc2c(-c3cnc(N)nc3)nc(N3CCOCC3)nc21,1.64,1.56,0.95,0.4,1.13,0.73,1.06,1.51,1.15,0.81,1.16,0.52,0.13,0.72,0.23,0.77,0.53,0.89,1.31,0.14
CO[C@H]1C[C@@H]2CC[C@@H](C)[C@@](O)(O2)C(=O)C(=O)N2CCCC[C@H]2C(=O)O[C@H]([C@H](C)C[C@@H]2CC[C@@H](OCCO)[C@H](OC)C2)CC(=O)[C@H](C)/C=C(\C)[C@@H](O)[C@@H](OC)C(=O)[C@H](C)C[C@H](C)/C=C/C=C/C=C/1C [Everolimus (RAD001)],0.99,1.72,0.6,0.26,-0.17,-0.1,0.75,0.55,1.17,0.76,0.22,-0.05,0.59,0.14,-0.04,-0.1,0.05,-0.39,0.94,0.65
CCN(CC)CCNC(=O)c1c(C)[nH]c(/C=C2\C(=O)Nc3ccc(-c4csc(-c5ccccc5)n4)cc32)c1C [Amcasertib (BBI503)],0.34,0.8,-0.11,0.21,0.03,0.3,-0.19,3.7,4.69,-0.15,0,0.74,0.42,0.16,0.77,1.61,7.41,15,1.78,0.78
Cc1cnc(Nc2ccc(OCCN3CCCC3)cc2)nc1Nc1cccc(S(=O)(=O)NC(C)(C)C)c1,2.1,1.83,0.56,0.21,0.84,2.94,0.5,2.64,7.4,0.44,2.37,0.89,0.72,3.03,1.33,1.51,3.13,3.12,1.88,0.68
C#Cc1cccc(Nc2ncnc3cc4c(cc23)OCCOCCOCCO4)c1 [Icotinib],2.43,0.51,1.16,0.89,0.11,0.61,0.45,1.31,2.16,1.61,3.3,0.13,0.58,1.26,0.45,0.72,1.31,4.38,3.08,0.38
O=C1c2c(O)cc(O)cc2OC(c2ccc(O)c(O)c2)C1O (stereo not given) [Taxifolin (Dihydroquercetin)],1.27,0.28,0.38,0.25,0.07,0.29,0.09,0.73,0.32,0.67,0.74,-0.16,0.4,0.47,0.2,0.2,0.08,0.29,0.17,0.5
"CC(C)(O)CNc1ncc(-c2ccnc(Nc3ccncc3)n2)c(CC2CC2)n1 [VPS34 inhibitor 1 (Compound 19, PIK-III analogue)]",1.59,0.38,0.34,0.12,-0.02,0.5,-0.03,0.85,4.52,0.28,2.27,0.29,0.5,0.77,0.32,0.37,0.9,1.51,1.97,0.43
Cc1ccc(NC(=O)c2ccc(CN3CCN(C)CC3)cc2)cc1Nc1nccc(-c2cccnc2)n1 [Imatinib Mesylate (STI571)],1,0.66,0.7,0.06,-0.58,-0.12,0.51,1.09,0.52,0.04,0.55,0.16,0.17,0.88,-0.03,-0.05,0.09,0.75,0.34,0.59
CC(C)CCN1c2nc(Nc3cc(F)c(O)c(F)c3)ncc2N(C)C(=O)C1C (stereo not given),1.71,6.27,2.07,7.85,8.73,4.67,1.13,2.78,3.11,1.38,3.25,1.91,0.57,7.92,3.82,2.58,3.02,3.84,4.5,1.29
